CSC inhib: blocks cancer stem cells; cancer stem cell-like cells viability, luminescence; 300,000 compounds, 1.1% hits; inhibition, % at 7.5 µM; AID 2717; in the data active = inhibition above about 75%; inconclusive = no clear call, values can overlap the other calls; tested in HMLE shEcad cells
aSyn UTR inh: 5' untranslated region of α-synuclein, MLPCN primary screen. inhibition, % (tested at 7.5 µM). alpha-synuclein 5'UTR reporter, inhibitor activity. 300,000 compounds, 0.82% hits; in the data active = inhibition above about 60%; inconclusive = no clear call, values can overlap the other calls;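 also: H4 neuroglioblastoma cells stably carrying SNCA 5'UTR luciferase fusion; 0% = DMSO wells and 100% = positive control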
Mdm2 MdmX PPI: inhibitors of human Mdm2/MdmX interaction. 330,000 compounds, 3% hits. inhibition, % at 8 µM. SaOS-2 split-luciferase Mdm2/MdmX complementation, luminescence. O15151+Q00987;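 active = inhibition of at least 50% at 8 µM in the primary screen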
Target sequence (O15151 whole entry, looked up): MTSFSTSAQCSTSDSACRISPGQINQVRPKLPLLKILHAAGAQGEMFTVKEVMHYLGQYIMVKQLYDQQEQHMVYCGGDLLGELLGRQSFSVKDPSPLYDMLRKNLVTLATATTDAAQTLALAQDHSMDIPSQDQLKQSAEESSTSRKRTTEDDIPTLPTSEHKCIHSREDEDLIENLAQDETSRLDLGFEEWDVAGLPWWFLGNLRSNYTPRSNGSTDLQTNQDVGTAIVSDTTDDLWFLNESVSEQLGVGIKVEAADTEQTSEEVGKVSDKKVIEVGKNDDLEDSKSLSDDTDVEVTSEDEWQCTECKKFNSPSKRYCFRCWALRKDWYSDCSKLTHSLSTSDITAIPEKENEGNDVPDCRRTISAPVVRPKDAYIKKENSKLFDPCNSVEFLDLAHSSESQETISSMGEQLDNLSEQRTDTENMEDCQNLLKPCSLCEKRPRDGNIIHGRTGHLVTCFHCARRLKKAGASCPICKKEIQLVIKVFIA
Target sequence (Q00987 whole entry, looked up): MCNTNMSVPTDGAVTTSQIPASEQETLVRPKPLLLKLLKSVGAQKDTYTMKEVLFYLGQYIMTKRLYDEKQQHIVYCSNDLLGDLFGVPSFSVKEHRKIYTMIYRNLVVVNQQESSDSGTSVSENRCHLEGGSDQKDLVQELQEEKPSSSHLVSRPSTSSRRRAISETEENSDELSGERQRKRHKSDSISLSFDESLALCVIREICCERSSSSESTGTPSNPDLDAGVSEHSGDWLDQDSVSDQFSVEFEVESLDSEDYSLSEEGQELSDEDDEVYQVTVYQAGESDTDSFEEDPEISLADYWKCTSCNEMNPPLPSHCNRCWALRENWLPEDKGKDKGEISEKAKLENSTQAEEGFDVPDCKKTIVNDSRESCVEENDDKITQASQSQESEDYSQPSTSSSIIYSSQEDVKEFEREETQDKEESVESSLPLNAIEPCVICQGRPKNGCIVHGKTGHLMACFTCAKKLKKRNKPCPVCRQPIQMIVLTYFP
Beta apoptosis: blocks beta cell apoptosis | INS-1E cytokine-induced death, ATP luminescence, 48 h; percent of positive-control rescue, neutral wells zero | protection from apoptosis, % (concentration not given with the values) | 300,000 compounds, 0.8% hits | AID 435005;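 active = Every replicate reaches about 75%, or at least half do and their mean reaches it too, limit read from the data; inconclusive = At least half of replicates reach the limit but their mean does not; inactive = Under half of replicates reach the limit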;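 also: 0% = cytokine-treated negative control wells and 100% = positive control rescue; higher means more ATP so stronger rescue from cytokine killing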
A1 inh: inhibitors of the anti-apoptotic protein A1, read as caspase activation | MEF A1-2A-BIM cells, Caspase-Glo 3/7 luminescence, 3 h; percent of clofoctol response, vehicle zero | caspase activation, % (test concentration not listed) | 330,000 compounds, 0.066% hits | AID 2462;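 active = over half of replicate activation scores above 10%, or exactly half above 10 with the replicate mean above 10; inconclusive = replicate mean below 10 yet half the replicates above 10; inactive = over half of replicates below 10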
Numbers without * were called inactive; u = inconclusive; x = no result shown. This is a sample that favours compounds with a hit; in the whole collection about 4.1% have one here.

SMILES	CSC inhib	aSyn UTR inh	Mdm2 MdmX PPI	Beta apoptosis	A1 inh
Cc1ccc(S(=O)(=O)N2CCOCC2)cc1NC(=O)Cn1nc(C)c([N+](=O)[O-])c1C	-8.6	4.5	4.9	-1.6	-0.1
O=C(CSc1nc2nc(-c3cccs3)cc(C(F)(F)F)c2c(=O)[nH]1)Nc1c(F)c(F)c(F)c(F)c1F	88.1*	4.2	41.4	14.5	-0.5
Cc1ccc(-c2nc3ccccc3n3nnnc23)cc1	x	-249.5	x	x	x
Cc1cc(N2CCCC2=O)cc(C)c1S(=O)(=O)NCCOc1ccc(C(C)(C)C)cc1	7.0	6.1	21.0	109.4*	0.0
CCc1c(C)c(C#N)c2nc3ccccc3n2c1Cl	x	105.3*	x	x	x
O=C(NNC(=O)C1CCC1)c1ccc(Br)cc1	-5.6	-11.2	-10.3	-4.8	0.9
COc1cccc(C2CC(c3cccs3)=NN2C(=O)CSc2nc3c(cnn3-c3ccc(F)cc3)c(=O)[nH]2)c1OC (stereo not drawn)	118.2*	6.9	18.6	6.3	-0.1
O=C(CCCN1C(=O)/C(=C/c2ccccc2Cl)SC1=S)NNC(=O)c1ccc(Cl)cc1	14.4	64.7*	42.4	-14.3	-2.0
O=S(=O)(c1ccc(NC(=S)NCc2cccnc2)cc1)N1CCCCC1	138.8*	86.4*	6.2	126.2*	-0.3
O=C(Oc1c(CN2CCOCC2)cc(Cl)c2cccnc12)c1ccccc1Cl	20.1	105.2*	41.0	21.8	-0.4
Cc1ccc(/C=C2\SC(=S)N(CCCC(=O)NNC(=O)c3ccccc3O)C2=O)cc1	-5.8	106.6*	49.4	-1.7	-0.3
Cc1ccc(S(=O)(=O)N2CCCC2CNC(=O)C(=O)NC2CC2)cc1 (stereo not drawn)	x	-12.7	11.7	-3.1	-0.9
Cc1ccc(-c2csc3ncnc(SCC(=O)c4ccc5c(c4)OCCO5)c23)cc1	-1.6	9.9	20.0	6.4	0.7
CN(C)CC/C=C1\c2ccccc2Sc2ccc(Cl)cc21	7.6	-7.4	42.3	-4.3	-0.1
Fc1cccc(CCN2CCNC[C@@H]2Cc2ccccc2)c1	-7.0	-5.3	5.2	6.1	1.0
CCN1/C(=C/C=C/C=C/C=C/c2sc3ccccc3[n+]2CC)Sc2ccccc21	11.4	-38.6	22.9	22.9	-0.1
COc1ccccc1CNc1ncnc2cc(Cl)ccc12	x	-23.5	x	x	x
CCc1c(C2(O)CCCCC2)[nH]c2c(C(=O)OC)cc(Cl)cc12	104.9*	11.3	x	-1.0	-0.3
COc1ccccc1NC(=O)Cn1cc(C(=O)c2ccco2)c2ccccc21	-10.6	-14.2	-5.8	86.7*	-0.4
Cc1cc(C)c2cc(CN(CCN3CCCC3)C(=O)Nc3ccc(F)cc3)c(=O)[nH]c2c1	-3.1	9.3	45.3	0.9	1.6
COc1ccc2[nH]c(=O)c(CN(CCO)S(=O)(=O)c3c(C)ccc4nsnc34)cc2c1	-3.4	14.8	-11.1	-4.5	-0.6
O=[N+]([O-])c1cc(CN2CCN(c3cccc(C(F)(F)F)c3)CC2)c2cccnc2c1O	5.2	70.8*	24.3	70.5	0.1
Cc1ccccc1C(=O)NCCCNC(=O)c1ccccc1C	10.5	-7.9	16.3	x	1.2
Nc1nc(Nc2ccccc2)nc(NC2CCCCC2)c1[N+](=O)[O-]	103.7*	34.5	27.5	27.6	-1.0
O=C(NCc1ccccc1Br)c1cccc2c1C(=O)c1ccc(N3CCOCC3)cc1S2(=O)=O	28.2	x	49.7	86.8*	0.1
SMILES	CSC inhib	aSyn UTR inh	Mdm2 MdmX PPI	Beta apoptosis	A1 inh
CCOC(=O)c1c(S(=O)(=O)NCC(=O)Nc2ccc(OC)cc2)c(C)n(C)c1C	-6.4	13.2	17.6	-11.1	0.3
CCCCCCSc1cccc(-c2nc3ccc(Cl)cn3c2NCc2ccccc2)c1	75.9*	6.8	31.4	6.9	0.1
O=C(Nc1ccn(Cc2ccccc2F)n1)c1ccc(COc2ccccc2Cl)cc1	139.0*	-32.3	21.1	6.0	-0.4
O=C(Nc1cccnc1)C1(F)C(F)(F)C(F)(F)C(F)(F)C(F)(F)C1(F)F	-9.3	-14.5	4.1	109.5*	-0.3
Fc1ccc2nc(Nc3nc4c(F)cc(F)cc4s3)sc2c1	49.5	-211.4	x	89.5*	-4.1
Cc1ccc(NS(=O)(=O)c2ccc(NC(=O)CN(c3cc([N+](=O)[O-])ccc3C)S(C)(=O)=O)cc2)c(C)c1	-5.5	20.9	37.4	106.0*	0.7
CCc1nnc(NC(=O)CSc2nc3[nH]c(=O)cc(O)c3s2)s1	x	x	1.3	-2.7	-1.5
Cc1cccc(NC(=O)c2cc(=O)[nH]c3ccccc23)c1	-8.3	24.8	8.2	14.8	-0.8
CCOC(=O)/C(=N\Nc1ccc(OC)cc1)c1csc(Nc2ccccc2)n1	104.2*	12.5	46.2	6.3	0.3
COc1ccc(NC(=O)Nc2ccc(C(=O)N3CCOCC3)cc2)cc1	-7.9	28.5	5.6	-0.9	-0.5
NC(=O)c1cc2c3ccccc3ccn2c1-c1ccccc1	52.6	113.0*	x	-7.4	1.1
Cc1ccc(C(=O)NNC(=O)CCCN2C(=O)/C(=C/c3ccccc3Cl)SC2=S)cc1	38.2	68.5*	40.4	-21.4	-0.1
O=C1NCCc2c1[nH]c1ccc([N+](=O)[O-])cc21	-2.4	70.1*	47.9	-10.7	0.9
O=[N+]([O-])c1cccc(-c2nc(-c3ccccc3)c(-c3cccs3)[nH]2)c1	x	-1.6	36.6	10.3	0.0
Nc1nc(NCCOCCO)nc(NC2CCCCC2)c1[N+](=O)[O-]	-6.2	67.6*	12.7	-5.0	-1.1
CC(=O)c1cccc(N(C(=O)c2ccco2)C(C(=O)NC2CCCC2)c2ccccc2F)c1 (stereo not drawn)	x	-9.5	16.9	-5.9	0.4
CC(C)(Oc1ccc(Cl)cc1)C(=O)NC1=NN(c2ccccc2)C(=O)C1	112.5*	12.5	16.6	-2.3	-0.5
O=S(=O)(NC1CCCC1)c1ccc(S(=O)(=O)N2CCN(c3ccccc3)CC2)cc1	6.7	0.6	17.4	x	0.8
O=C(CSc1ccc(Br)cc1)Nc1ccc(N2CCOCC2)cc1	x	7.2	-8.2	5.8	0.4
N#CCN(CC#N)C(=O)C1c2ccccc2Oc2ccccc21	-6.0	-10.9	-4.7	-3.3	0.1
O=C(NCc1ccccc1)C1(CC2CC(c3ccccc3)=NO2)CCNCC1 (stereo not drawn)	18.8	x	40.8	4.3	-0.8
O=C(CSc1nc2c(sc3ccccc32)c(=O)n1CCCN1CCCC1)NCc1ccco1	17.9	-28.8	24.9	-8.9	-0.1
COc1ccc(S(=O)(=O)N2CCC(C(=O)Nc3ccc(S(=O)(=O)N4CCCC4)cc3)CC2)cc1OC	-16.4	22.6	11.2	4.8	0.7
COc1ccc(/C=N/Nc2nncc3ccccc23)cc1	28.0	67.1*	-81.2	14.6	-7.0
CCC(=O)NNc1ccc(Br)cc1	80.3*	3.0	1.3	3.7	-0.2
CCOC(=O)Cn1cc(/C=C/[N+](=O)[O-])c2ccccc21	-8.1	-11.6	-9.4	-3.5	0.3
